Among the data in PubChem BioAssay are z-score and composite z-score values, retold here.

The nature of experiment [1]: E. coli DRC41 culture turbidity changes, primary screen, E. coli filamentation inducer project, strain DRC41, OD650, 48 h (AID 1152).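 Note: E. coli MC1000 strain DRC41 lacking acrAB efflux pump and sulA.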 To be noted: E. coli DRC41 (acrAB sulA), higher = more signal, called active from +8 up or from −8 down.
Experiment [2] can be described thus: small-molecule binders of probe aLefty1, primary screen, biochemical, small-molecule microarray, 635/667 nm fluorescence (AID 1153).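 Note: score merges spot fluorescence with signal-to-noise ratio from the scanned slide images.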 To be noted: higher = more signal.
Experiment [3] can be described thus: PSAC antagonists in infected red cells, primary screen, cell-based, P. falciparum Indochina, OD700, 1 h (AID 1154). Particulars: P. falciparum Indochina infected RBC osmotic lysis, higher = more signal, called active from +8 up or from −8 down.
Experiment [4] is described as follows: PSAC antagonists in infected red cells, primary screen, cell-based, P. falciparum Indochina, OD700, 2 h (AID 1155).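 Note: lysis reports solute entry through the parasite surface anion channel PSAC; channel blockers reduce lysis of infected cells.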 To be noted: P. falciparum Indochina infected erythrocytes, osmotic lysis OD700; higher = more signal, called active from +8 up or from −8 down.
The nature of experiment [5]: osmotic lysis modulators in infected erythrocytes, primary screen, PSAC antagonist project, cell-based, P. falciparum Indochina, OD700, 3 h (AID 1156). To be noted: higher = more signal, called active from +8 up or from −8 down.
Experiment [6] can be described thus: PSAC antagonists in infected red cells, primary screen, cell-based, P. falciparum Indochina, OD700, 18 h (AID 1157). Particulars: P. falciparum Indochina infected erythrocytes, osmotic lysis OD700, 18 h; higher = more signal, called active from +8 up or from −8 down.
Experiment [7] in a line: modulators of S6 phosphorylation in cells, primary screen, cell-based, A549, cytoblot, luminescence, serum-stimulated (AID 1158).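 Note: serum-stimulated A549 lung adenocarcinoma cells; signal is phosphorylated S6 detected by cytoblot immunostaining with HRP secondary.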 To be noted: A549 phospho-S6 cytoblot, 5 h, higher = more signal.
The target of experiment [8] is NADPH oxidase 2 (Homo sapiens) (UniProt P04839). The experiment can be described thus: NOX2-dependent H2O2 signal modulators, primary screen, NOX inhibitor project, cell-based, HEK293-NOX2, PMA-stimulated, Amplex Red fluorescence (AID 1159). Note: test concentration not given here. Particulars: 45 min, higher = more signal, called active from +8 up or from −8 down.
The target of experiment [9] is NADPH oxidase 4 (Homo sapiens) (UniProt Q9NPH5). Briefly: NOX4-dependent H2O2 signal modulators, primary screen, NOX inhibitor project, cell-based, HEK293-NOX4, tetracycline-induced, Amplex Red fluorescence (AID 1160). Particulars: 45 min, higher = more signal, called active from +8 up or from −8 down.
For experiment [10], the target named is NADPH oxidase 5 (Homo sapiens) (UniProt Q96PH1). Briefly: NOX5-dependent H2O2 signal modulators, primary screen, NOX inhibitor project, cell-based, HEK293-NOX5, Amplex Red fluorescence (AID 1161). Particulars: HEK293-NOX5, ionomycin, 45 min, higher = more signal.
Experiment [11] in a line: A549 cell viability effects, profiling panel, calcein-AM fluorescence, 48 h, basal (AID 1162). Note: test concentration not given here. Particulars: higher = more signal.
Experiment [12] is described as follows: adipocyte viability effects, profiling panel, cell-based, 3T3-L1 adipocytes, calcein-AM fluorescence, 48 h, basal (AID 1163). Note: test concentration not given here. Particulars: 3T3-L1 adipocytes viability, higher = more signal.
Experiment [13] can be described thus: HepG2 cell viability effects, profiling panel, calcein-AM fluorescence, 48 h, basal (AID 1164). Note: test concentration not given here. Particulars: higher = more signal.
Experiment [14] in a line: MM1S cell viability effects, profiling panel, calcein-AM fluorescence, 48 h, basal (AID 1165).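 Note: viability of MM1S multiple myeloma cells under basal unstimulated conditions; test concentration not given here.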 Particulars: higher = more signal.
A short description of experiment [15]: basal RPMI8226 viability, no added stimulus, profiling panel, cell-based, calcein-AM fluorescence, 48 h, PK04 Diversity Set (AID 1166).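 Note: cells grown under basal conditions without added stimulus; test concentration not given here.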 To be noted: RPMI8226 myeloma viability, higher = more signal.
Experiment [16] can be described thus: basal HepG2 mitochondrial membrane potential changes, profiling panel, cell-based, JC-1 fluorescence, 24 h, 100 nL compound (AID 1167). Note: test concentration not given here. Particulars: higher = more signal.
A short description of experiment [17]: basal 3T3-L1 adipocyte mitochondrial potential changes, profiling panel, cell-based, JC-1 fluorescence, 3T3-L1 adipocytes, 24 h, 100 nL compound (AID 1168). Note: test concentration not given here. Particulars: JC-1 mitochondrial fluorescence, higher = more signal, called active from +8 up or from −8 down.
The nature of experiment [18]: basal RPMI8226 mitochondrial membrane potential changes, profiling panel, cell-based, JC-1 fluorescence, 24 h, 100 nL compound (AID 1169). Note: test concentration not given here. To be noted: RPMI8226 myeloma, JC-1 mitochondrial potential fluorescence, higher = more signal.
The nature of experiment [19]: basal MM1S mitochondrial membrane potential changes, profiling panel, cell-based, JC-1 fluorescence, 24 h, 100 nL compound (AID 1170). Note: test concentration not given here. To be noted: higher = more signal.
Experiment [20] in a line: A549 lung cancer cell viability effects, profiling panel, resazurin fluorescence, 24 h, PK04 Diversity Set (AID 1171). Note: test concentration not given here. To be noted: higher = more signal, called active from +8 up or from −8 down. For orientation: Resazurin is reduced to fluorescent resorufin, in cell work by metabolically active cells.

Calls of active or inactive are those of the source.

Sequence of NADPH oxidase 2 (Homo sapiens) (P04839 whole entry, looked up): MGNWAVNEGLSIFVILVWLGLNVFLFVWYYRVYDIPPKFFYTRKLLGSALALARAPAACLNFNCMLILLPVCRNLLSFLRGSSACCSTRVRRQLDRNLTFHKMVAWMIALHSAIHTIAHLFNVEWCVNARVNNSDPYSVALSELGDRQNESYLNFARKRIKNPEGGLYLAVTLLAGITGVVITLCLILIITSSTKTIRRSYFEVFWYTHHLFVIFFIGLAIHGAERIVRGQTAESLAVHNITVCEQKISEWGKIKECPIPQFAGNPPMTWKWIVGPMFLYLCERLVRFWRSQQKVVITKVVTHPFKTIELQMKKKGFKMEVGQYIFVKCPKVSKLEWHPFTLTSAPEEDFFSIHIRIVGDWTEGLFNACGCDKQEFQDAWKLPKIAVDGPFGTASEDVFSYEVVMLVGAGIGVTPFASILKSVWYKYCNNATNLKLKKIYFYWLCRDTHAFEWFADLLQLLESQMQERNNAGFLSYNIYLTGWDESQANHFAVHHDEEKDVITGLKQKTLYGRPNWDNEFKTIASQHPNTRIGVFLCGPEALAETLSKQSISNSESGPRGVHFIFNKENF
Sequence of NADPH oxidase 4 (Homo sapiens) (Q9NPH5 whole entry, looked up): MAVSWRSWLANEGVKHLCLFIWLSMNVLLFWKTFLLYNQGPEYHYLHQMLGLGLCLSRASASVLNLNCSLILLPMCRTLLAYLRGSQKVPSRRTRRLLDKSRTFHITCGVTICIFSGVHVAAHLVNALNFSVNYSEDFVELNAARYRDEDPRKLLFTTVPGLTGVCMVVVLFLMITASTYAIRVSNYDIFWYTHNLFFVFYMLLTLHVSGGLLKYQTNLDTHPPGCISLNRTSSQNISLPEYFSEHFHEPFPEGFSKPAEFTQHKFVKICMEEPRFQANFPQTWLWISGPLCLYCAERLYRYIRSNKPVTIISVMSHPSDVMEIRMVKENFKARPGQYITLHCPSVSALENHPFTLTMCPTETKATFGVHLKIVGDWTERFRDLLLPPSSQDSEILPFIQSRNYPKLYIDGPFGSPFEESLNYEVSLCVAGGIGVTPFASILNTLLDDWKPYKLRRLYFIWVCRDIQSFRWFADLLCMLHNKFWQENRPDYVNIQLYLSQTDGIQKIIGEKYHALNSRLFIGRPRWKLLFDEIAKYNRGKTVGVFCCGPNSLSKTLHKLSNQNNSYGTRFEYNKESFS
Sequence of NADPH oxidase 5 (Homo sapiens) (Q96PH1 whole entry, looked up): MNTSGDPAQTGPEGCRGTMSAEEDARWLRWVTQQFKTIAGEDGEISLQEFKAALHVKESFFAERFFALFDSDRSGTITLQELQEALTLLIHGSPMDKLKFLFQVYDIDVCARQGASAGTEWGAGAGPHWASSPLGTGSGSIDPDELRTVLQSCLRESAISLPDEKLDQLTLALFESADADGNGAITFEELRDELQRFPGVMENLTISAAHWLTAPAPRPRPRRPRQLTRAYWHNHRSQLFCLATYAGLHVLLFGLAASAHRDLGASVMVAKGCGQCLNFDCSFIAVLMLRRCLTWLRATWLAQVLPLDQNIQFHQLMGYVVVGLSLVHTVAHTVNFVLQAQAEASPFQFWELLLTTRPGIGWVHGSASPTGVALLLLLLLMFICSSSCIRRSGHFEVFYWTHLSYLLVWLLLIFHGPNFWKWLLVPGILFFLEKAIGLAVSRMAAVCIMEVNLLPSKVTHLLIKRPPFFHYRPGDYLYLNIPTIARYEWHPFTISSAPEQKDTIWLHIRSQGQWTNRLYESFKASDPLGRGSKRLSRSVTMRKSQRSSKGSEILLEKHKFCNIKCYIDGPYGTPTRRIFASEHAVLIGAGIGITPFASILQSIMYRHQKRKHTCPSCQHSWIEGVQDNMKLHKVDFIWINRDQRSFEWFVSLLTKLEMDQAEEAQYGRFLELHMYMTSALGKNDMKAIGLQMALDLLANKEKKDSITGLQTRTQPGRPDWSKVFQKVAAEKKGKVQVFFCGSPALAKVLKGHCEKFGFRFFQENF

With `COCC(=C=CC[C@@H](O)c1ccccc1OCCO)C[C@@H](O)COCc1ccccc1`, the z-score is 2.01 (inactive) in experiment [1]; 6.15 (inactive) in experiment [3]; -0.29 (inactive) in [4]; 0.66 (inactive) in experiment [5]; -1.22 (inactive) in [6]; 0.719 in [7]. Besides, the z-score in experiment [8] is 0.547 (inactive); in [9], 1.31 (inactive); in experiment [10], -1.66; in experiment [11] it was 1.94; in experiment [12] it was 1.04; in experiment [13] it was 1.13. Besides, the z-score is 0.338 in experiment [14]; 0.801 in [15]; 1.32 in experiment [16]; 0.54 (inactive) in experiment [17]; -0.719 in [18]; 1.59 in experiment [19]. In addition, in experiment [20], the z-score is 1.84 (inactive). The molecule further displayed a composite z-score in experiment [2] of 0.455.
Consider `Cc1ccc(S[C@]2(C(=O)NCCN3CCOCC3)CC(=O)N(C3Cc4ccccc4C3)[C@@H]2c2ccc(CO)cc2)cc1`, for which the z-score is 0.293 (inactive) in experiment [1]; 2.1 (inactive) in experiment [3]; 0.0757 (inactive) in [4]; 0.62 (inactive) in experiment [5]; 0.375 (inactive) in [6]; -0.348 in [7]. The z-score in experiment [8] was -0.66 (inactive); in experiment [9] it was -1.82 (inactive); in experiment [10], -1.58; in experiment [11], -0.215; in [12] it was -0.143; in experiment [13] it was -0.619. In addition, the z-score in [14] was -0.0655; in experiment [15], 0.0047; in experiment [16] it was 0.699; in experiment [17], 0.242 (inactive); in experiment [18] it was 0.794; in [19] it was -0.0188. Further, the z-score in experiment [20] was 0.665 (inactive). Moreover, the composite z-score in experiment [2] came out at 0.482.
Take `COCCOC(=O)N1C(=O)[C@@]2(c3cc(C#CC4(O)CCCCCC4)ccc31)[C@H](C(=O)N1CCc3cc(OC)c(OC)cc3C1)[C@H]1C(=O)O[C@H](c3ccccc3)[C@H](c3ccccc3)N1[C@@H]2c1ccccc1OCCO`: the z-score in [1] was 0.803 (inactive); in [3], 1.39 (inactive); in experiment [4] it was 1.15 (inactive); in [5] it was 0.496 (inactive); in experiment [6], 0.655 (inactive); in experiment [7], -0.0095. In addition, the z-score is 2.73 (inactive) in experiment [8]; -0.879 (inactive) in experiment [9]; 0.554 in experiment [10]; 0.863 in experiment [11]; 1.59 in experiment [12]; 0.898 in experiment [13]. Further, the z-score in [14] was -0.401; in experiment [15], -1.47; in [16], 0.782; in [17] it was 1.29 (inactive); in [18] it was -0.477; in experiment [19], -0.952. Besides, the z-score in experiment [20] was 0.993 (inactive). In [2], this molecule displayed a composite z-score of 0.496.
Take `CO[C@H]1O[C@H](CO)[C@@H](OC(=O)Nc2cccc(F)c2)[C@H](OC(=O)Nc2ccc3c(c2)OCO3)[C@H]1OC(=O)Nc1ccc2c(c1)OCO2`: the z-score in experiment [1] is 0.903 (inactive); in experiment [3], 6.15 (inactive); in experiment [4], 0.462 (inactive); in [5], 0.521 (inactive); in [6], 0.643 (inactive); in [7], -0.0353. For the same molecule, the z-score in experiment [8] is -3.15 (inactive); in [9], -0.681 (inactive); in [10], -2.02; in [11], -0.598; in experiment [12] it was 0.424; in experiment [13], -1.86. For the same molecule, the z-score in [14] is -1.17; in experiment [15] it was -2.11; in [16], -0.216; in experiment [17] it was 0.712 (inactive); in experiment [18], -0.313; in experiment [19], -0.0179. In addition, the z-score in [20] was -1.14 (inactive). In experiment [2], this molecule gave a composite z-score of 0.236.
Consider `Cc1ccc(N2C(=O)c3ccccc3[C@](C)(C(=O)NC(C)C)[C@@H]2c2ccc(CO)cc2)nc1`, for which the z-score is 1.07 (inactive) in experiment [1]; 0.641 (inactive) in experiment [3]; 0.414 (inactive) in experiment [4]; 0.18 (inactive) in experiment [5]; 0.232 (inactive) in experiment [6]; 0.274 in experiment [7]. In addition, the z-score in experiment [8] is 0.358 (inactive); in experiment [9], -0.357 (inactive); in [10], -0.363; in [11], -0.465; in [12], 0.92; in experiment [13], -1.37. Besides, the z-score in experiment [14] is -1.03; in [15] it was -1.35; in experiment [16] it was -0.42; in experiment [17], -0.424 (inactive); in experiment [18], -0.586; in [19], 1.34. The z-score in experiment [20] was 0.0095 (inactive). Also, the composite z-score in experiment [2] was -0.275.
For `[N-]=[N+]=Nc1ccccc1C[C@]1(C(=O)NCCN2CCOCC2)N=C(c2ccc(OCCCO)cc2)O[C@H]1c1ccccc1N=[N+]=[N-]`, the z-score in experiment [1] was 1.11 (inactive); in experiment [3], 27.7 (active); in experiment [4], 23.2 (active); in [5], 1.35 (inactive); in experiment [6], 4.41 (inactive); in experiment [7], 1.75. Further, the z-score is -2.69 (inactive) in [8]; 0.686 (inactive) in experiment [9]; -1.15 in experiment [10]; 0.0861 in [11]; 0.784 in experiment [12]; -0.111 in [13]. The z-score is -2.41 in experiment [14]; -1.2 in experiment [15]; 1.23 in experiment [16]; 1.27 (inactive) in experiment [17]; -1 in experiment [18]; -0.571 in experiment [19]. For the same molecule, the z-score in experiment [20] is -2.47 (inactive). In experiment [2], the composite z-score was 0.628.
Consider `O=C1OCC=C[C@H]2OC34C=CCN(CCN5CCOCC5)C(=O)[C@H]3N(CCCCCO)C(=O)[C@@H]4[C@@H]12` (stereo not given in full), for which the z-score was -0.457 (inactive) in [1]; 1.69 (inactive) in [3]; 0.526 (inactive) in experiment [4]; 1.5 (inactive) in [5]; 0.0882 (inactive) in experiment [6]; 2.31 in [7]. The z-score in experiment [8] is 0.922 (inactive); in experiment [9] it was 0.379 (inactive); in [10], 2.1; in [11], 0.348; in experiment [12], 0.277; in experiment [13] it was -0.36. In addition, the z-score in experiment [14] is 0.148; in [15] it was 0.182; in experiment [16] it was -0.539; in [17] it was 0.379 (inactive); in [18] it was 0.205; in experiment [19], 0.802. In experiment [20], the z-score was -0.536 (inactive). This molecule registered a composite z-score in [2] of -0.045.
For `O=C1OCCC=C[C@H]2OC34C=CCN(Cn5nnc6ccccc65)C(=O)[C@H]3N(CCCCCO)C(=O)[C@@H]4C12` (stereo not given in full), the z-score was 0.592 (inactive) in experiment [1]; 2.34 (inactive) in experiment [3]; 0.573 (inactive) in experiment [4]; 2.35 (inactive) in experiment [5]; 0.281 (inactive) in [6]; 0.0848 in experiment [7]. Further, the z-score is 1.4 (inactive) in [8]; 0.279 (inactive) in experiment [9]; 1.51 in experiment [10]; -0.0295 in [11]; 0.43 in experiment [12]; 0.293 in [13]. Moreover, the z-score in experiment [14] was 1.75; in [15], 0.723; in experiment [16], 0.742; in [17], 0.117 (inactive); in [18], 0.0919; in [19] it was -1.19. Besides, the z-score in [20] is -0.605 (inactive). For the same molecule, the composite z-score in experiment [2] worked out at 0.119.
